The values that follow come from PubChem BioAssay (NCI).

Each structure is given as a SMILES string. About 83,000 compounds went through this panel and 20% of them were active in at least one assay; those are over-represented in the sample as a whole.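 96-well plates, one dose, 48 hours. Percent growth reported; active if below 10.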 Unmarked numbers belong to inactive results. Calls of active or inactive are those of the source.

The first assay relates to HCC-2998 colon. Put plainly: NCI-60 one-dose screen, 48 h (100 = growth as untreated, 0 = no growth, -100 = all killed). Particulars: 10 µM unless noted.
For the molecule `c1csc(-c2c3ccc(=[N+]4CCCCC4)cc-3oc3cc(N4CCCCC4)ccc23)c1`, the growth is -94.2% (active).

On to `NS(=O)(=O)c1ccc(-n2nc(C(=O)N/N=C\c3ccc(F)cc3)cc2-c2ccc(Cl)cc2)cc1`, for which the growth was 98%. On the same count and under the same terms, for `COc1ccc(-c2nc(SCC(=O)Nc3nc(-c4ccccc4)cs3)[nH]c(=O)c2C#N)cc1` the value was 87.5%. Same read-out and setting: for `COc1ccc(NC(=O)CSc2nnc(-c3cc(-c4ccccc4)nc4ccccc34)n2-c2ccccc2)cc1` the value was 107%; for `N#Cc1nc(C#N)c(Sc2ccccc2)c(Sc2ccccc2)c1Sc1ccccc1`, -85.4% (active); for `O=[N+]([O-])c1ccc(C2CC(c3ccccc3)=Nc3ccccc3S2)cc1` (stereo not given), 103%. Same read-out and setting: the same measure for `O=C(CCCCCCSc1nc(-c2ccccc2)cc(-c2ccc(Cl)cc2)n1)NO`: 51.8%. Turning to `COc1ccccc1N1C(=O)/C(=C/C2=Cc3ccccc3OC2)SC1=S`, the growth was 102%. Same read-out and setting: for `O=C(CSc1nccc(Nc2ccc(S(=O)(=O)Nc3nccs3)cc2)n1)c1ccc(F)cc1` the value was 107%; for `COc1ccc(-c2[nH]c(=S)n(C(CC3(C)NCC(=O)N3n3c(-c4ccccc4)cc(C)nc3=S)c3ccc(OC)cc3)c(=O)c2Br)cc1` (stereo not given), 61.2%. Same read-out and setting: for `COc1ccc(Cl)cc1NC(=O)C(Br)C(Br)C(=O)O` (stereo not given) the value was 38.6%. As for `CS(=O)(=O)c1ccc(Nc2nc(N[C@H]3CCCC[C@H]3N)nc3cc[nH]c(=O)c23)cc1`, the growth is -13.1% (active). Consider `O=c1oc2ccccc2c(Cl)c1Cl`, for which the growth was 93.1%. On to `COc1ccc(NC(=O)CSc2nnc(-c3cc(-c4ccc(S(N)(=O)=O)cc4)nc4ccccc34)n2-c2ccccc2)cc1`, for which the growth is 101%. Still for that read-out and setting: the same measure for `CCC(CO)Nc1nc2ccc(Cl)cc2c2ccccc12` (stereo not given): 54.9%; for `Cc1ccc(C2SCC(=O)N2Cc2ccccc2)cc1` (stereo not given): 90.7%; for `N#C/C(=C\c1ccc(-c2ccccc2F)o1)c1nc(-c2ccco2)cs1`: 67.8%.

Another assay deals with KM12 colon. The description is as above. Particulars: 10 µM unless noted.
Regarding `CCN(CC)CCCNc1ccc(Nc2ccc(OC)cc2)cc1`, the growth is 85.3%.

For `COc1ccc(-c2c(N)n[nH]c2-c2ccc(Cl)cc2O)cc1OC`, the growth was 83%.

As to `c1csc(-c2c3ccc(=[N+]4CCCCC4)cc-3oc3cc(N4CCCCC4)ccc23)c1`, the growth was -92.9% (active). The same measure, in the same setting: for `NS(=O)(=O)c1ccc(-n2nc(C(=O)N/N=C\c3ccc(F)cc3)cc2-c2ccc(Cl)cc2)cc1` the value was 96.9%. On the same count and under the same terms, the same measure for `CCN(CC)c1ccc(C(=O)c2ccc(N(CC)CC)cc2)cc1`: 25.1%; for `COc1ccc(-c2nc(SCC(=O)Nc3nc(-c4ccccc4)cs3)[nH]c(=O)c2C#N)cc1`: 108%; for `O=S(=O)(O)c1ccc(N/N=C/c2ccccc2Cl)cc1`: 116%.

Turning to `CC(C)(C)OC(=O)Nc1ccc2c(c1)C(NC(=O)Nc1cccc(C#N)c1)CC(C)(C)O2` (stereo not given), the growth was 49.5%. On the same count and under the same terms, the same measure for `CCCCCCCCCCCC(c1ccccc1)[N+](C)(C)C` (stereo not given): -20.7% (active). For the molecule `COc1ccc(C(=NN=C(N)N)c2ccc(OC)cc2)cc1`, the growth is 21.2%. Still for that read-out and setting: for `COc1ccc(NC(=O)CSc2nnc(-c3cc(-c4ccccc4)nc4ccccc34)n2-c2ccccc2)cc1` the value was 98.1%; for `O=C(NC(CSSCC(NC(=O)c1ccccc1)C(=O)O)C(=O)O)c1ccccc1` (stereo not given), 97.9%; for `Cn1c(=O)c2[nH]c(NN)nc2n(C)c1=O`, 119%. On the same count and under the same terms, for `N/C(=N/N=C/c1ccccc1)N/N=C\c1ccccc1` the value was 35%; for `CCN(CCNc1ccc(C)c2sc3ccccc3c(=O)c12)CC(C)(C)O`, 48.3%; for `N#Cc1nc(C#N)c(Sc2ccccc2)c(Sc2ccccc2)c1Sc1ccccc1`, -85.2% (active). Still for that read-out and setting: for `COc1ccc(C(=O)Nn2c(NCC(=O)N3c4ccccc4Sc4ccccc43)nnc2-c2ccc(O)cc2)cc1` the value was 109%. For `CCC1(C2CCCC2)NC(=O)NC1=O` (stereo not given), the growth was 116%. The same measure, in the same setting: for `O=[N+]([O-])c1ccc(C2CC(c3ccccc3)=Nc3ccccc3S2)cc1` (stereo not given) the value was 73.6%; for `Cn1c(=O)c2c(nc(Cl)n2CCl)n(C)c1=O`, 116%. Still for that read-out and setting: the same measure for `O=C(CCCCCCSc1nc(-c2ccccc2)cc(-c2ccc(Cl)cc2)n1)NO`: 31.4%; for `CC1(C)CC(=O)CC2(C1)N=C(N)Nc1nc3ccccc3n12` (stereo not given): 108%; for `COc1ccccc1N1C(=O)/C(=C/C2=Cc3ccccc3OC2)SC1=S`: 99.6%.
